The structures appear in SMILES notation. Calls of active or inactive are those of the source.

Test [1] can be described thus: binders of probe aFSTL3 on microarray, primary screen, stem cell growth factor project, biochemical, small-molecule microarray, fluorescence 635/667 (AID 1064).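 Also: measures binding of the biotinylated anti-FSTL3 antibody to printed compounds.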 Conditions: higher = more signal.
Test [2] can be described thus: binders from COS7 lysate, DM2A8 probe, primary screen, torsin A project, cell lysate, small-molecule microarray, fluorescence 635/667 (AID 1065). As to conditions: higher = more signal, COS7 lysate expressing mutant human TOR1A.
The nature of test [3]: binders of probe aFGF2 on microarray, primary screen, stem cell growth factor project, biochemical, small-molecule microarray, fluorescence 635/667 (AID 1067).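 Also: measures binding of biotinylated aFGF2 protein to printed compounds on slides; z-score merges feature fluorescence and signal-to-noise across triplicate slides.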 Conditions: higher = more signal.
Test [4] is described as follows: binders of probe aFGF10 on microarray, primary screen, stem cell growth factor project, biochemical, small-molecule microarray, fluorescence 635/667 (AID 1071).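 Also: score merges 667 nm spot intensity and signal to noise from triplicate slides.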 As to conditions: higher = more signal.
The target in test [5] is Neurogenic locus notch homolog protein 2 (Homo sapiens) (UniProt Q04721). Briefly: Notch2 binders on small-molecule microarrays, primary screen, biochemical, small-molecule microarray, 635 nm fluorescence, stem cell growth factors (AID 1073). As to conditions: Notch2 binding, higher = more signal.
Test [6] has as its target Pro-neuregulin-1, membrane-bound isoform (Homo sapiens) (UniProt Q02297). Briefly: NRG1 binders on small-molecule microarrays, primary screen, psychiatric disease protein project, biochemical, small-molecule microarray, fluorescence 635/667 (AID 1075).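 Also: score combines 667 nm spot fluorescence with signal to noise.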 As to conditions: NRG1 binding, 635 nm fluorescence, higher = more signal.
The subject of test [7] is Neuregulin-1 EGF-like domain. In words: binders of neuregulin-1 EGF-like domain, primary screen, biochemical, small-molecule microarray, 635 nm fluorescence (AID 1081).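 Also: binding of the protein to compounds printed on small-molecule microarray slides.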 As to conditions: small-molecule microarray binding, higher = more signal.
Test [8] is described as follows: FRG1 promoter luciferase signal modulators, primary screen, FRG1 inhibition for FSHD, cell-based, C2C12 myotubes, firefly/Renilla luciferase, luminescence (AID 1084). Conditions: higher = more signal, called active from +8 up or from −8 down.
Test [9] is described as follows: binders of probe aFST on microarray, primary screen, stem cell growth factor project, biochemical, small-molecule microarray, fluorescence 635/667 (AID 1086).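 Also: score merges 667 nm fluorescence with signal-to-noise of each printed compound spot.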 Conditions: higher = more signal.
Test [10] is described as follows: binders of probe aHhip on microarray, primary screen, stem cell growth factor project, biochemical, small-molecule microarray, fluorescence 635/667 (AID 1087).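 Also: score merges spot fluorescence at 667nm with spot signal to noise ratio.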 Conditions: higher = more signal.

Sequence of Neurogenic locus notch homolog protein 2 (Homo sapiens) (Q04721 whole entry, looked up, canonical isoform): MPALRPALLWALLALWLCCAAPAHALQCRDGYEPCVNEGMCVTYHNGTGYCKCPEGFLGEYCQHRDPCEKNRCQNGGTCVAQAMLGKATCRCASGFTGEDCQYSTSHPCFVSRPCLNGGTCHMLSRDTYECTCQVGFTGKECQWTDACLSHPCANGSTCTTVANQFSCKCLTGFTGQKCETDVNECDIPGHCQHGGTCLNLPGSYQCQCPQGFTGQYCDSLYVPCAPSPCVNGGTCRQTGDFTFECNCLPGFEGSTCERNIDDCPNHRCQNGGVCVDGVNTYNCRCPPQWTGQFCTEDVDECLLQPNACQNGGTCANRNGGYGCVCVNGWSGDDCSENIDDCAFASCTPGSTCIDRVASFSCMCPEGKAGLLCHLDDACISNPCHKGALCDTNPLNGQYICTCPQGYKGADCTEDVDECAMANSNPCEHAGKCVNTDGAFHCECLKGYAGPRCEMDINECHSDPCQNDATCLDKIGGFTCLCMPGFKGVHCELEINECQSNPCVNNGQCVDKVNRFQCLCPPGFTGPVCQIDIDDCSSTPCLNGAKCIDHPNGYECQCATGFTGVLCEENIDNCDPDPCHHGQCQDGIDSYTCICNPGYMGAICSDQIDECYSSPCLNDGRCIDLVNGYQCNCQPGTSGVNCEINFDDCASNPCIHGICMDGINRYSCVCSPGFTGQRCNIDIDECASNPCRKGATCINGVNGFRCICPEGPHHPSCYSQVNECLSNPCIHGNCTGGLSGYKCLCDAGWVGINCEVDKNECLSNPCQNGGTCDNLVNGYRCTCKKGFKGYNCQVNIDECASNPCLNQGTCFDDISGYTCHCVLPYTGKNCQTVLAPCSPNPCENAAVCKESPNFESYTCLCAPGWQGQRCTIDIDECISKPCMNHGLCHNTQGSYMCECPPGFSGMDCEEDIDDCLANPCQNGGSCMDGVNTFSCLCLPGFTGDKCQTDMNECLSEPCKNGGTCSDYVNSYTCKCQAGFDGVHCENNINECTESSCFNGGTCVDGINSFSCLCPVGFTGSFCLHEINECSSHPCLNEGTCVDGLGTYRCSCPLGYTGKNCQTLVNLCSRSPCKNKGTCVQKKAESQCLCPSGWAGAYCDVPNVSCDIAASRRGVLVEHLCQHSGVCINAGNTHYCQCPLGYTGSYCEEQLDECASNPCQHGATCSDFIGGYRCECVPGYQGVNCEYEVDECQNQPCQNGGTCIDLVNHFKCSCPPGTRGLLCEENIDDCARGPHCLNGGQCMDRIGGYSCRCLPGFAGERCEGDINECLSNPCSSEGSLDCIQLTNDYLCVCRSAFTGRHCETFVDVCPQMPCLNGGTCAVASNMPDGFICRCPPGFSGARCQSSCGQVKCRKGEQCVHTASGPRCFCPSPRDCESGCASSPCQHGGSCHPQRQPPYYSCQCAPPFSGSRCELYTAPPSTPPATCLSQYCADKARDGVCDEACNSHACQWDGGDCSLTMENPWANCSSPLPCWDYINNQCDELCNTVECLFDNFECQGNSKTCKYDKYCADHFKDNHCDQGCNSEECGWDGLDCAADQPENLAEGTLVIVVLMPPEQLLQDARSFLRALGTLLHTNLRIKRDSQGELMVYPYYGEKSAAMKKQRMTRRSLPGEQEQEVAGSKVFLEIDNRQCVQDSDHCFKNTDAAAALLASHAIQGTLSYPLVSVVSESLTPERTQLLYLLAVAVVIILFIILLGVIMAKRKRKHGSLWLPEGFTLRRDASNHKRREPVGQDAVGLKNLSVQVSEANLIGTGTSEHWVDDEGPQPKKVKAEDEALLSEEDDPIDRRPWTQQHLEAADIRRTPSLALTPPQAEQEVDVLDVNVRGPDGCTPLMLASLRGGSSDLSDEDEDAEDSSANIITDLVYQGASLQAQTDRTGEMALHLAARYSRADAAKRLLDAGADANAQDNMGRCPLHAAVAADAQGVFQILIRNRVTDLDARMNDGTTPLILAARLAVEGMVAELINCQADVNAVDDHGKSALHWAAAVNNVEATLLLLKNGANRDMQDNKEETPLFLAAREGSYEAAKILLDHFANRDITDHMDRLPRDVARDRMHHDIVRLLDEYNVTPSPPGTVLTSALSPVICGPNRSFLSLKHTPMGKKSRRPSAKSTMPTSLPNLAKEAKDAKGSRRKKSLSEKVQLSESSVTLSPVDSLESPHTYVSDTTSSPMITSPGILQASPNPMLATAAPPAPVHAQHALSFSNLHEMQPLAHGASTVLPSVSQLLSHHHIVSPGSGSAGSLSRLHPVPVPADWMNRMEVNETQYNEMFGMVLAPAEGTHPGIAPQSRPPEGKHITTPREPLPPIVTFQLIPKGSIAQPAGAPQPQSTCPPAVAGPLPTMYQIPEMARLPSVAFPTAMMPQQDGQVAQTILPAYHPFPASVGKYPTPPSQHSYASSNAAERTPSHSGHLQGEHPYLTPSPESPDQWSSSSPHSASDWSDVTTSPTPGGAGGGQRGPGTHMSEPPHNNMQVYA
Sequence of Pro-neuregulin-1, membrane-bound isoform (Homo sapiens) (Q02297 whole entry, looked up, the tested form may be a part, canonical isoform): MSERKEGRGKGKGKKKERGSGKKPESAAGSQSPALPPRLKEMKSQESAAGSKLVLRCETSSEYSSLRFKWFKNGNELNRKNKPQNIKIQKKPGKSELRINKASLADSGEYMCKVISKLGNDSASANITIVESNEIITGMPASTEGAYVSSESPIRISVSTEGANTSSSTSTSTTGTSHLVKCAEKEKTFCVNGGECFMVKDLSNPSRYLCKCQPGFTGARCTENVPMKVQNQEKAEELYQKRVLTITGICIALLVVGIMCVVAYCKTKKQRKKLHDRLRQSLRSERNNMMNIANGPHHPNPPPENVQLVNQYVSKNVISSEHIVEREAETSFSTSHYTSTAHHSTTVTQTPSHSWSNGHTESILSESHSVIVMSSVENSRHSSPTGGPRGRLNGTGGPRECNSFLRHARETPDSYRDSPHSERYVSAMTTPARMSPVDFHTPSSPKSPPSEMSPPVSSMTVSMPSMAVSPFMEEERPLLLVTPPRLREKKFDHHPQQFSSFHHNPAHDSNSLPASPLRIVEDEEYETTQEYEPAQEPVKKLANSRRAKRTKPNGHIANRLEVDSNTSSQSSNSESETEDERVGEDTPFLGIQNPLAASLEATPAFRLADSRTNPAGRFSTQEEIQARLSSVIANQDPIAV

Take `CN1C(=O)C2C=CC(C(O)COCc3ccccc3)N(Nc3ccc([N+](=O)[O-])cc3[N+](=O)[O-])C2C1=O` (stereo not given): the composite z-score was 0.0982 in test [1]; -0.0795 in [2]; 0.0952 in [3]; 0.475 in [4]; 0.172 in test [5]; 0.0948 in test [6]. Further, the values for the composite z-score in test [7], in [9] and in test [10] were 0.752, 0.329 and -0.167, respectively. Also, in test [8], the z-score was 1.16 (inactive).
As for `CC(C)(C)OC(=O)CC[C@]1(C(=O)N2CCOCC2)COC(c2ccc(OCCCO)cc2)=N1`, the composite z-score in [1] is -0.77; in test [2] it was 0.667; in test [3] it was 0.0476; in [4], 0.0767; in test [5] it was 0.498; in [6] it was 1.6. Moreover, the composite z-score in [7] was 1.32; in test [9], 0.163; in [10], -0.0275. Further, the z-score in test [8] was -0.462 (inactive).
For `CN(C)CCCC[C@@H]1NC(=O)[C@H]2C[C@@H](C(=O)NCCCCCCNC(=O)CS)[C@@H](c3cccc(OCCO)c3)N2C1=O`, the composite z-score is 0.272 in [1]; 0.447 in test [2]; -0.135 in test [3]; -0.217 in test [4]; -0.486 in test [5]; 0.891 in [6]. Further, the composite z-score in test [7] is 0.334; in test [9], -0.346; in test [10], 0.411. Moreover, in test [8], the z-score is 0.47 (inactive).
For `COCCOC(=O)N1C(=O)[C@@]2(c3cc(C#CC4(O)CCCCCC4)ccc31)[C@H](C(N)=O)[C@H]1C(=O)O[C@H](c3ccccc3)[C@H](c3ccccc3)N1[C@@H]2c1ccc(OCCO)cc1`, the composite z-score in test [1] is -0.243; in test [2], 1.08; in [3], 0.0664; in [4] it was 0.69; in test [5], 1.42; in [6], 0.775. Moreover, the composite z-score was determined as 1.22 in test [7], 0.388 in test [9] and 0.189 in test [10]. The z-score in [8] is 1.1 (inactive).
With `COCCOC(=O)N1C(=O)[C@@]2(c3cc(C#CCC(C(=O)OC)C(=O)OC)ccc31)[C@H](C(=O)N1CCc3cc(OC)c(OC)cc3C1)[C@H]1C(=O)O[C@H](c3ccccc3)[C@H](c3ccccc3)N1[C@@H]2c1ccccc1OCCO`, the composite z-score was -0.308 in test [1]; 0.399 in test [2]; -0.0608 in test [3]; 0.375 in [4]; 1.44 in test [5]; 0.875 in test [6]. In addition, the values for the composite z-score in test [7], in test [9] and in [10] were 1.22, 0.651 and -0.204, respectively. Also, the z-score in [8] is -0.223 (inactive).
`Cc1ccc(S[C@]2(C(=O)NCC(C)C)CC(=O)N(C(C)C)[C@@H]2c2ccc(CO)cc2I)cc1`: the composite z-score is 1.12 in test [1]; 1.39 in test [2]; 0.0519 in [3]; -0.41 in test [4]; -0.365 in test [5]; 1.18 in [6]. The composite z-score in test [7] is -0.569; in [9] it was 0.161; in test [10] it was 0.0327. In addition, the z-score in test [8] was -0.999 (inactive).
`CCOC(=O)C[C@H]1[C@H](OC(=O)c2ccc(-c3ccccc3)cc2)[C@@H](NC(=O)C2CCCCC2)c2cc(OCCCO)ccc2N1C(=O)Cc1ccc(OC)cc1`: the composite z-score in test [1] is -0.114; in test [2], 0.279; in test [3], -0.0369; in [4], 0.0887; in test [5], 0.215; in test [6], 0.157. The composite z-score is -0.481 in test [7], 0.241 in [9] and 0.0722 in [10]. Besides, the z-score in [8] is -0.054 (inactive).
On to `CC(C)C[C@@H]1NC(=O)[C@H]2C[C@@H](C(=O)O)[C@@H](c3cccc(OCCO)c3)N2C1=O`, for which the composite z-score in test [1] is 0.885; in test [2], 1.76; in test [3] it was -0.083; in test [4], -0.0367; in test [5] it was -0.26; in test [6] it was 1.61. Also, the figures for the composite z-score in test [7], in [9] and in [10] were 1.48, 0.108 and 0.129, respectively. Besides, the z-score in [8] is 7.43 (inactive).
Regarding `COc1ccc(NN2C(C(O)c3ccc(F)cc3)C=CC3C(=O)N(C4CCCCC4)C(=O)C32)cc1` (stereo not given), the composite z-score in [1] is 0.443; in test [2], 0.0876; in [3], 0.133; in [4], 0.686; in test [5], 1.59; in test [6] it was 1.52. Besides, the composite z-score in test [7] is 1.22; in test [9], 0.688; in test [10], -0.0618. Also, the z-score in [8] is 1.78 (inactive).
Consider `[N-]=[N+]=NCc1ccccc1[C@H]1OC(c2ccc(OCCCO)cc2)=N[C@@]1(CCS(=O)(=O)c1ccccc1)C(=O)O`, for which the composite z-score in test [1] was 0.0191; in [2] it was 0.401; in test [3], -0.0087; in test [4], 0.135; in test [5], 1.21; in test [6], 1.01. Also, the composite z-score in [7] was 0.19; in [9] it was 0.785; in test [10], 0.0881. Further, the z-score in test [8] is 6.44 (inactive).
`CCCN1C(=O)[C@@]2(c3ccc([N+](=O)[O-])cc3)CC(=O)N(C3CCCCC3)[C@@H]2c2ccc(CO)cc21`: the composite z-score in test [1] was -0.439; in test [2], -0.768; in [3], -0.0131; in [4], -0.201; in test [5] it was -0.553; in test [6] it was -0.154. Also, the composite z-score was 1.23 in test [7], -0.479 in test [9] and 0.137 in [10]. Also, the z-score in test [8] was 0.693 (inactive).
Take `C=CCNC(=O)[C@@H]1[C@H]2C(=O)O[C@H](c3ccccc3)[C@H](c3ccccc3)N2[C@H](c2ccc(O)cc2)[C@@]12C(=O)Nc1ccc(C#CC3=CCCCC3)cc12`: the composite z-score is -0.619 in [1]; 1.23 in [2]; -0.0639 in [3]; 1.1 in test [4]; 0.87 in test [5]; 1.15 in test [6]. The figures for the composite z-score in test [7], in [9] and in test [10] were 1.06, -0.17 and -0.426, respectively. Further, the z-score in test [8] is -0.231 (inactive).
Regarding `OCCCc1cc[n+](Cc2cc3c(cc2Br)OCO3)cc1`, the composite z-score was 0.622 in test [1]; -0.226 in test [2]; -0.116 in test [3]; -0.782 in test [4]; -0.914 in test [5]; 1.23 in test [6]. The composite z-score in test [7] is 0.583; in test [9], -0.222; in test [10], -0.383. Besides, the z-score in [8] was 0.584 (inactive).
On to `C=C(CC1([C@@H](NP(=O)(c2ccccc2)c2ccccc2)[C@H]2C[C@@H]2CCCC)CC1)c1cccc(OC)c1`, for which the composite z-score in test [1] is 0.511; in [2] it was -0.411; in [3] it was 0.112; in [4] it was 0.343; in test [5], 1.47; in test [6], 0.0917. For the same compound, the composite z-score in [7] worked out at 0.737; in [9], 1.66; in test [10], 0.579. In test [8], the z-score was 1.5 (inactive).
Consider `CCCCC(=C=CC[C@H](O)c1ccccc1OCCO)CCO`, for which the composite z-score in test [1] was -0.121; in test [2], -0.46; in test [3] it was -0.0579; in [4], 0.656; in test [5], -0.543; in test [6], 1.4. Further, the values for the composite z-score in [7], in test [9] and in test [10] were 0.787, -0.299 and 0.0749, respectively. In addition, the z-score in test [8] was 0.125 (inactive).
As for `CC(C)Cc1ccc(CN2CC[C@@H](NC(=O)c3ccccc3)C2)cc1`, the composite z-score in [1] was 0.0315; in [2], 0.481; in [3], -0.176; in [4], -0.102; in [5], -0.859; in [6], 0.638. Moreover, the figures for the composite z-score in test [7], in test [9] and in test [10] were -0.368, -0.174 and -0.13, respectively. Further, the z-score in test [8] is -0.623 (inactive).
